Results reported in PubChem BioAssay AID1259415 (National Center for Advancing Translational Sciences (NCATS), 2018).
The campaign covered roughly 410,000 compounds. About 18,000 (4.4%) were called active. About 7% were inconclusive and are not listed. The sample as a whole holds a higher share of actives than the screen did. Unmarked numbers belong to inactive results. Cut-off read from the data, not from the text of the source: active = activity change below about -60%; inconclusive = no clear call, values can overlap the other calls; inactive = above about -39%.

Experiment: qHTS Assay for inhibitors of the human cytomegalovirus (HCMV)
Settings: HFF cells, HCMV-luciferase reporter, 72 h; at 57.5 µM; hits give low values
Outline: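 HFF cells seeded 16 h at 37C, treated with compounds, infected with luciferase-reporter HCMV at MOI 1 PFU/cell; luciferase read at 72 h post infection, normalized to buffer-only and Salinomycin controls.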
% is set by controls: 0 for no effect and ±100 for the full control effect.

SMILES	activity change, negative = inhibition
CCOc1ccc(N(CC)S(=O)(=O)N2CCCC(C(=O)NCc3ccc(SC)cc3)C2)cc1 (configuration not stated)	-31%
COC(=O)CCCCCN1C(=O)NC(c2ccc(-c3ccccc3)cc2)C(C(=O)OCc2ccccc2)=C1C (configuration not stated)	19.6%
COc1cccc(-c2nc(S(=O)(=O)c3ccc(C)cc3)c(NCc3ccccc3)o2)c1	2.24%
O=C(COc1cccnc1[N+](=O)[O-])Nc1ccc(Cl)cc1F	9.57%
CCc1cc2c(cc3c(=O)n(CC(=O)N4CCN(c5cc(Cl)ccc5C)CC4)ncn32)s1	85.8%
COc1ccc(C)cc1S(=O)(=O)Nc1cc2c3c(c1)CCC(=O)N3CCC2	0.474%
O=C(CSc1ncc(S(=O)(=O)c2ccc(Br)cc2)c(=O)[nH]1)Nc1ccc2c(c1)OCCO2	3.97%
Cc1ccccc1-c1cc(C(=O)NCc2cccs2)n(CC2CC(c3cccnc3)=NO2)n1 (configuration not stated)	-10.2%
CCCN1CN=C(NS(=O)(=O)c2ccc(NC(C)=O)cc2)NC1	-18.1%
O=C(NCc1nnc(SCC(=O)N2CCC(Cc3ccccc3)CC2)o1)c1ccco1	-25.7%
Cc1c(S(=O)(=O)NC(C)c2ccccc2)c(=O)n(C)c(=O)n1C (configuration not stated)	-5.67%
CC(C)(C)c1ccc(OC(=O)N2CCCCC2)cc1	29.6%
CSCCC(NC(=O)c1ccco1)C(=O)Nc1cc(C)ccn1 (configuration not stated)	47.1%
Cn1c(=O)oc2cc(S(=O)(=O)CCC(=O)NCCc3ccc(Cl)cc3)ccc21	11.3%
O=c1c2ccccc2nc2n1C(CSCc1ccccc1)CS2 (configuration not stated)	-74.9% (active)
COc1ccc(Cl)cc1NC(=O)CSc1nc(-c2cccs2)cc(C(F)(F)F)n1	-23.8%
COc1ccc(S(=O)(=O)Nc2cc(C)on2)cc1NC(C)=O	61.3%
Cc1ccc(Cn2c(CNC(=O)Cc3cccc(C)c3)nc3cccnc32)cc1	-7.33%
O=c1cc(-c2ccccc2)[nH]c2cc(F)ccc12	-67.4% (active)
CC(C)c1ccc(Nc2ncccc2C#N)cc1	52.9%
CCOC(=O)C1SC2(C(F)(F)C(F)F)CC1(O)c1c(c(OC)c3occc3c1OC)O2 (configuration not stated)	-23.2%

SMILES	activity change, negative = inhibition
COc1ccccc1CNC(=O)c1ccc(-n2c(C)cc3c2CCCC3)cc1	-28.5%
CCOC(=O)C1CCN(C(c2ccc(F)cc2)c2sc3nc(-c4ccco4)nn3c2O)CC1 (configuration not stated)	2.65%
Nc1cc(N2CCCCCC2)c2nonc2c1[N+](=O)[O-]	-24.1%
Cc1cccc(CN2CCN(C3CN(Cc4cn(Cc5cc(C)cc(C)c5)nn4)S(=O)(=O)C3)CC2)c1 (configuration not stated)	-101% (active)
Cc1c(NC(=O)c2cc(=O)c3ccccc3o2)c(=O)n(-c2ccccc2)n1C	2.18%
COc1cccc(N2CCN(c3ccc4nnc(CCC(=O)N5CCN(C)CC5)n4n3)CC2)c1	-14.4%
CCN(CCCNC(=O)c1c(C)oc2ncn(CC(C)C)c(=O)c12)Cc1ccccc1	-5.33%
CCC(=O)N1CCN(c2ccccc2NC(=O)COc2cccc(C)c2C)CC1	-63.8% (active)
CCCC(=O)Nc1nnc(CC(=O)OCC)s1	69.6%
Cc1c(-c2cccc(NC(=O)C(C)(C)C)c2)nc2ncccn12	-37.8%
Cc1cccc(OCCNC(=S)NC(=O)c2cccnc2)c1	-37.9%
Cc1ccccc1CCNC(=O)C1CCN(c2nc3ccccc3nc2C(F)(F)F)CC1	-6.7%
CCOC(=O)c1c(C)[nH]c(CCC(=O)NCCCN2CCN(c3cccc(Cl)c3)CC2)c1C	-37.8%
COC(=O)[C@H]1[C@H](CO)[C@H]2Cn3c(cccc3=O)[C@H]2N1CC1CC1	3.17%
Cc1ccc(NS(=O)(=O)c2ccc(C)c(NC(=O)COc3ccc4ccccc4c3)c2)c(C)c1	-81.5% (active)
O=C(NNc1cc(Cl)cc(Cl)c1)c1c(F)cccc1Cl	-68.5% (active)
COc1ccccc1/C=C/C(=O)OCC(=O)NC1CCCCCC1	-34.6%
O=C(CCc1ccccc1)NCc1ccc2c(c1)CCN2C(=O)c1ccccc1	-7.19%
CCCN(CCC)C(=O)Cn1c(=O)n(-c2ccc(Cl)cc2)c(=O)c2c3c(sc21)CCCCC3	7.98%
CN(C(=O)COc1ncnc2c1cnn2-c1ccccc1)C1CCCCC1	-21.9%
Cc1ccc(CN2CCC(CNC(=O)c3cnn(-c4ccccc4Cl)c3C3CCN(C(=O)OC(C)(C)C)CC3)CC2)cc1	-65.8% (active)
